Source: PubChem BioAssay (National Center for Advancing Translational Sciences (NCATS))
JMJD2A Tudor inh: JMJD2A Tudor domain (human) inhibition; AlphaScreen JMJD2A-Tudor / H3K4me3 peptide binding; Potency, µM (titrated, usually from 114 µM), inactives show top-dose activity change, negative = inhibition, most hits filed as inhibitors; hit rate 4.4% among 390,000; AID 504339; also: % is scaled to controls: 0 for no effect and ±100 for the full control effect; nearly all actives have a fitted effect of over 50% in size
Sfp inh: blocks B. subtilis Sfp PPTase activity. Biochemical Sfp PPTase activity, qHTS. Potency, µM, for inactives: largest response in the series, negative = inhibition, usual class: inhibitors. Q9F4F7. hit rate 3.5% among 310,000;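 also: the enzyme is Sfp with the accession as filed and its product quenches rhodamine fluorescence; 0% = enzyme reaction without inhibitor and -100% = no enzyme wells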
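With Hepes-Na pH 7.6 buffer containing 10 mM MgCl2, Sfp (15 nM) modified BHQ-2-YbbR (12.5 uM) using rhodamine-CoA (5 uM). Two reads 30 minutes apart at 525/598 nm yielded each well's rate.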
L3MBTL1 inh: inhibitors of human L3MBTL1; hit rate 0.66% among 230,000; AID 485360; Potency, µM (titrated, usually from 57.1 µM), without a hit: at the highest dose activity, negative = inhibition, usual class: inhibitors; AlphaScreen L3MBTL1–H3K9me1 peptide binding; Q9Y468; also: % is scaled to controls: 0 for no effect and ±100 for the full control effect; nearly all actives have a fitted effect of over 60% in size
Target sequence (Q9Y468 whole entry, looked up): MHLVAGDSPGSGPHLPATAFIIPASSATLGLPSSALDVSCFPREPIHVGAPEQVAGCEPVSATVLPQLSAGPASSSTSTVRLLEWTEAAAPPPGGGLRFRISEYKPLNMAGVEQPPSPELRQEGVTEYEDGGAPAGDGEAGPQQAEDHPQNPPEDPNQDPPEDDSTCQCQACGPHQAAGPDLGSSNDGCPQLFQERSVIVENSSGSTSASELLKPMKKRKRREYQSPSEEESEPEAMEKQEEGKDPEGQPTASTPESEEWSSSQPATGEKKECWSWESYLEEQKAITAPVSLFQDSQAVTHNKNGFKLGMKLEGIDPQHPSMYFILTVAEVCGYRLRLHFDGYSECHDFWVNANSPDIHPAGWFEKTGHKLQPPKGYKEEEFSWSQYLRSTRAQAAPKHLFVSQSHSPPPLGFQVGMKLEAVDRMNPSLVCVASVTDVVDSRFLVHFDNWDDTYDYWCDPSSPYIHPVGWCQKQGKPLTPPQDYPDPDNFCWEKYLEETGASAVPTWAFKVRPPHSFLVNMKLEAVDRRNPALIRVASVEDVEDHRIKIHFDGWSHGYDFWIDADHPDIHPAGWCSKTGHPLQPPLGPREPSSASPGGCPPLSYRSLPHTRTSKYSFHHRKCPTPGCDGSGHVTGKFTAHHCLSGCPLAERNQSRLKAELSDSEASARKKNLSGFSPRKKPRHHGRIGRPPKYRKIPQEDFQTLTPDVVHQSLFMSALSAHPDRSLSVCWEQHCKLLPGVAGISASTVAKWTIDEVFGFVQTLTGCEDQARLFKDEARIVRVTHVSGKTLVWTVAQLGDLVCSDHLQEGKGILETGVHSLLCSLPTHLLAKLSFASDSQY
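AlphaScreen proximity signal between nickel-chelate acceptor and streptavidin donor beads (final 10 ug/mL) reports binding of 50 nM L3MBTL1 to 75 nM biotin-H3 K9me1 peptide; complex incubated with compounds 30 min at room temperature; cefsulodin titration as control.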
G9a block: blocks human histone lysine methyltransferase G9a | Q96KQ7 | G9a H3K9 monomethylation, AlphaScreen, 2 h | Potency, µM (series often up to 102 µM), without a hit: at the top dose activity, negative = inhibition, most hits filed as inhibitors | hit rate 8.8% among 350,000 | AID 504332; also: % is scaled to controls: 0 for no effect and ±100 for the full control effect; nearly all actives have a fitted effect of over 75% in size
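Enzyme 20 nM + cpd, 15 min RT; add b-H3K9 pep 500 nM / SAM 20 uM; 2 h RT; anti-H3K9me1 Ab 0.5 ug/mL + SA donor / anti-rabbit acceptor beads 20 ug/mL each, 10 min; AlphaScreen read.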
HP1b binding inh: HP1-beta chromodomain-methylated histone interaction inhibition. P83916. AlphaScreen HP1-beta / biotin-H3K9me3 peptide binding. Potency, µM (series often up to 114 µM), inactives show at the top dose activity change, negative = inhibition, hits mostly inhibitors. hit rate 0.56% among 390,000. AID 540317; also: nearly all actives have a fitted effect of over 70% in size
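HP1-beta protein (50 nM final) preincubated 30 min at room temperature with biotinylated H3(1-18)K9me3 peptide (50 nM) in PBS pH 7.4, 0.01% Tween-20, then compound added for 30 min. AlphaScreen streptavidin donor/nickel chelate acceptor beads (10 ug/mL final), 30 min dark, luminescence read.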
BAZ2B block: blocks human BAZ2B. AID 504333. hit rate 4.4% among 360,000. AlphaScreen BAZ2B-H3K14Ac peptide displacement. Potency, µM (doses to about 114 µM), for the others: at the highest dose activity change, negative = inhibition, usual class: inhibitors; also: % is scaled to controls: 0 for no effect and ±100 for the full control effect; nearly all actives have a fitted effect of over 60% in size
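AlphaScreen displacement: compounds (up to 110uM) incubated 30 min at room temperature with a preformed 50 nM BAZ2B/50 nM biotinylated H3K14Ac peptide complex in PBS pH 7.4 with Tween-20. Donor and acceptor beads at 10 ug/mL final added, 20 min light-protected before reading.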
The depositor's hits bear a star; ? = inconclusive; / = not tested or not shown; ! = a repeat was not active; [ ] = another dose, or the depositor's remark. The list is not random: actives were taken first. Their share in the collection is about 12%. Calls follow the shape of the dose curve; as a rule, active = well fitted curve in the direction sought with a large enough effect; inconclusive = small, poorly fitted or top-dose-only effect, or another doubt; inactive = no such curve, though single readings can be large; an effect the other way counts as inactive or inconclusive. Potency is read from the fitted curve at half-maximal effect.

SMILES | JMJD2A Tudor inh | Sfp inh | L3MBTL1 inh | G9a block | HP1b binding inh | BAZ2B block
CCC1(C)Cc2nc3sc(C(=O)O)c(N)c3cc2CO1 (stereo unspecified) | 50µM* | 28µM* | -9% | 3.5µM* | 24% | 0%
CC(C)(C)S(=O)(=O)/C(C#N)=N/Nc1ccc(Cl)cc1 | ? | 23% | -11% | 35µM* | 3% | ?
CCN(CC)c1cc(NCCO)c([N+](=O)[O-])c2nonc12 | -14% | -5% | 6% | / | 28% | -11%
N#C/C(=C/c1ccc(N2CCOCC2)o1)C(=O)Nc1ccccc1 | -21% | ? | -10% | -2% | 17% | -26%
O=C(COc1ccccc1F)Nc1ccc2c(c1)OCCO2 | -5% | 9% | / | 25% | -20% | -25%
Cc1ccc(C)c(NC(=S)NC(NC(=O)N(C)C)C(Cl)(Cl)Cl)c1 (stereo unspecified) | -31% | 10% | -4% | 4.5µM* | 16% | 10%
O=C(Oc1ccc(C(=S)N2CCOCC2)cc1)c1ccc([N+](=O)[O-])cc1 | 4% | -6% | 0%[2.29 µM] | -13%[0.501 µM] | 51% | 9%
O=C1CCCN1CC(O)CS(=O)(=O)Cc1ccc(Cl)c(Cl)c1 (stereo unspecified) | -8% | 12% | / | -7%[2.33 µM] | 47% | 8%
C=CCOc1c(Br)cc(/C=N/Nc2ccc(C(=O)O)cc2)cc1OCC | -27%[57.1 µM] | ? | -5% | 3.2µM* | 2% | -5%
Cc1ccc(C)c(CN2C(=O)c3ccccc3S(=O)(=O)c3ccc(C(=O)N4CCN(C)CC4)cc32)c1 | -17% | 9% | / | 2%[59 µM] | 4%[57 µM] | 89µM*
O=C(O)CC1S/C(=N/N=C/c2ccc(-c3ccc(Cl)cc3[N+](=O)[O-])o2)NC1=O (stereo unspecified) | ? | 40µM* | / | 14µM* | -9% | ?
CN(C)Cc1ccccc1Sc1ccc2c(c1)CCCC2 | 0.63µM* | / | / | / | ? | /
O=C(Nc1sc2c(c1C(=O)O)CCC2)c1ccc(F)cc1 | -19% | -6% | ? | 40µM* | 19% | ?
O=C(NNS(=O)(=O)c1ccccc1[N+](=O)[O-])c1cc2ccccc2cc1O | -35% | -19% | / | 1.6µM* | 3% | ?
O=C(O)[C@H](CSCc1ccccc1)NS(=O)(=O)c1ccc(F)cc1 | ? | -15% | 5% | 10µM* | 5% | -5%
CN(C)C=NC(=O)c1cc2c(n(-c3ccccc3)c1=O)CC(C)(C)CC2=O | -12% | / | / | -8%[59 µM] | 24% | 2%
Cc1csc(=O)n1CCC(=O)OCC(=O)NCc1ccc(F)cc1 | -8% | / | -1% | -1% | 5% | -5%
Cn1cccc1/C=N/N1CCN(c2ccccc2)CC1 | -11%[11.4 µM] | 28µM* | ? | 32µM* | ? | 50µM*
CCOC(=O)C1=NNC(C(=O)c2ccc(C)cc2)C1c1ccc(C)cc1 (stereo unspecified) | -19%[57.1 µM] | ? | -4% | 79µM* | -12% | -3%
O=[N+]([O-])c1cc(Br)cc(/C=N/n2cnnc2)c1O | -34% | 18% | ? | 32µM* | -12% | ?
COc1cc(C(=O)NNC(=S)NC(=O)c2ccc(F)cc2)cc(OC)c1OC | -28% | 4% | / | / | ? | -31%
CC(C)c1nc2sc3c(=O)[nH]cnc3c2c2c1CCCC2 | -16% | 15% | 12% | / | 33% | -3%
Cc1cc(C)nc(/N=C(\N)Nc2ccc(C(C)C)cc2)n1 | -14% | ? | 1% | / | 17% | -1%
N#CC1=C(N)C(C#N)(C#N)C(c2ccncc2)C2CN(C(=O)OCc3ccccc3)CC=C12 (stereo unspecified) | -9% | 17% | 22%[11.4 µM] | 16µM* | 58% | -3%
NC(=O)c1ccc(-c2ccc(Br)cc2)o1 | -28% | -11% | -5% | 50µM* | -15% | -35%
SMILES | JMJD2A Tudor inh | Sfp inh | L3MBTL1 inh | G9a block | HP1b binding inh | BAZ2B block
COC(=O)/C(=C1/OC(=O)C(c2ccccc2)=C1O)c1ccccc1 | / | -8% | / | / | / | /
COc1ccc(C(=O)N2CCC(c3ccncc3)CC2)cc1OC | -9% | / | / | -5%[59 µM] | 11% | 2%
COc1ccc(C2=NN(C(C#N)c3ccc(OC)c(OC)c3)C(c3ccccc3)C2)cc1 (stereo unspecified) | 7% | -18% | / | ? | 101% | 58%
O=[N+]([O-])c1ccccc1/C=C/C=N/n1c(-c2cc(-c3ccccc3)n[nH]2)n[nH]c1=S | 50µM* | 18µM* | ? | / | 1% | -32%
CC(C)c1ccc(-c2nnc(N)s2)cc1 | -13% | ? | 3% | 45µM* | -7% | 2%
COc1cc(CNc2ccc(CNc3ncn[nH]3)cc2)cc(Cl)c1OCc1ccccc1 | -19% | 3% | -5% | -19%[59 µM] | ? | 1%
NC1(C(=O)O)CCCCC1 | / | / | / | 1.9µM*! | / | /
COCCn1c(N)c(N(Cc2ccccc2)C(=O)c2cc(=O)[nH]c3ccccc23)c(=O)[nH]c1=O | -10% | / | -1% | / | 13% | /
N#Cc1c(-c2ccc(Cl)cc2)no[n+]1[O-] | -26% | / | / | / | / | /
CC(C)NC(=O)CN(Cc1ccc(F)cc1)C(=O)CCC(=O)Nc1nccs1 | -1% | 0% | / | 3% | 21% | 5%
CC(Oc1ccccc1F)C(=O)N1CCC(c2nc3ccccc3o2)CC1 (stereo unspecified) | -1% | / | / | 6%[59 µM] | 26% | ?
CCOC(=O)C1=C(O)/C(=C\c2ccc(CNC(=O)C(=O)Nc3ccccc3)o2)N=C1C | ? | 32µM* | / | ? | 1% | 56µM*
Cc1nc(C)c(C(=O)NCc2ccccc2Cl)o1 | ? | 89µM* | -7% | ? | -20% | -2%
Cc1cc(NC(=O)c2ccccc2)sc1C | -13%[11.4 µM] | 50µM* | / | 16µM* | 14% | ?
N#Cc1cccc(NC(=O)c2cc3c(s2)-c2ccc(Cl)cc2SC3)c1 | -8% | / | / | 1%[59 µM] | 31% | 2%
COc1ccc(CC(=O)N/N=C(\C)c2cccnc2)cc1 | -2% | -5% | / | / | 52% | -8%
CSc1ccc(CCNC(=O)CCCn2c(=O)c3cccn3c3ccccc32)cc1 | ? | / | / | 14µM* | -1% | -31%
